Assay results published in PubChem BioAssay (NCI).
Compounds without any hit were thinned out: in the full panel of roughly 79,000, 15% have a hit. Calls of active or inactive are those of the source. Rule as the data show it: active = growth inhibition above about 70%; inactive = the rest.

Legend:
[1] = NCI Yeast Anticancer Drug Screen. Data for the mec2-1 strain (AID 157); details: S. cerevisiae mec2-1 strain, hits give high values
In short: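 Cells of the genetically defined mec2-1 yeast strain are incubated with test compound. Inhibition of growth is calculated against vehicle-treated controls.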

[2] = NCI Yeast Anticancer Drug Screen. Data for the rad14 strain (AID 159);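 also: 0% = growth of vehicle-treated control cultures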; details: S. cerevisiae rad14 strain growth inhibition, hits give high values
In short: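 Here, inhibition of yeast growth was measured after compound exposure, using a strain with a genetic defect in DNA damage repair and vehicle-treated cultures as the reference.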

[3] = NCI Yeast Anticancer Drug Screen. Data for the sgs1 mgt1 strain (AID 161);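 also: 0% = growth of cultures given vehicle only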; details: S. cerevisiae sgs1 mgt1 strain, hits give high values
In short: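 Read-out: growth inhibition vs vehicle controls. Cells: mutant yeast strain deficient in DNA damage repair.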

[4] = NCI Yeast Anticancer Drug Screen. Data for the CLN2oe strain (AID 163);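 also: 0% = growth of vehicle-only control cultures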; details: S. cerevisiae CLN2oe strain, hits give high values
In short: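 Strain altered in cell-cycle control, incubated with compound; growth compared to solvent-treated controls.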

[5] = NCI Yeast Anticancer Drug Screen. Data for the cln2 rad14 strain (AID 165);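 also: 0% = growth equal to vehicle treated cultures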; details: S. cerevisiae cln2 rad14 strain, hits give high values
In short: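 The screen exposed genetically defined yeast (cln2 rad14) to test compounds and scored growth inhibition relative to vehicle-treated controls.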

[6] = NCI Yeast Anticancer Drug Screen. Data for the bub3 strain (AID 167); details: S. cerevisiae bub3 mutant strain, hits give high values
In short: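 Whole-cell yeast assay. The mutant strain was incubated with compounds, and growth inhibition was determined by comparison with vehicle-treated cells.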

[7] = NCI Yeast Anticancer Drug Screen. Data for the wt2 strain (AID 169);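 also: 0% = growth of vehicle-treated yeast cultures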; details: S. cerevisiae wt2 strain growth inhibition, hits give high values
In short: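 Steps: yeast strain treated with compound; growth recorded; inhibition calculated relative to cultures given vehicle alone.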

[8] = NCI Yeast Anticancer Drug Screen. Data for the mlh1 strain (AID 171);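 also: 0% = growth of vehicle-treated control cultures of the same strain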; details: S. cerevisiae mlh1 strain growth inhibition, hits give high values
In short: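 Yeast screen: mutant strain plus compound, growth scored against vehicle control wells.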

[9] = NCI Yeast Anticancer Drug Screen. Data for the sgs1 strain (AID 173);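 also: 0% = growth of vehicle-only control cultures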; details: S. cerevisiae sgs1 mutant, hits give high values
In short: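 Inhibition of yeast growth served as the measure. The mutant strain was treated with each compound, and growth was normalised to cultures receiving vehicle alone.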

[10] = NCI Yeast Anticancer Drug Screen. Data for the mlh1 rad18 strain (AID 175); details: S. cerevisiae mlh1 rad18 strain growth inhibition, hits give high values
In short: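 Compound-treated yeast growth, normalised to vehicle controls. Strain bears defined DNA repair mutations.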

[11] = NCI Yeast Anticancer Drug Screen. Data for the rad52 strain (AID 147);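 also: 0% = growth of vehicle-treated control cultures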; details: S. cerevisiae rad52 mutant growth inhibition, hits give high values
In short: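 Genetically altered yeast (DNA damage repair defect) treated with compound; inhibition calculated relative to vehicle.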

[12] = NCI Yeast Anticancer Drug Screen. Data for the wt1 strain (AID 149);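 also: 0% = growth of vehicle-treated wt1 cultures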; details: S. cerevisiae wt1 strain (SPY 50644) growth inhibition, hits give high values
In short: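 Measured: growth of wt1 yeast under compound versus vehicle treatment, reported as inhibition.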

[13] = NCI Yeast Anticancer Drug Screen. Data for the rad50EPP+ strain (AID 151);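 also: 0% = growth of vehicle-treated control cultures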; details: S. cerevisiae rad50 mutant strain, hits give high values
In short: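 Strain rad50EPP+; compound exposure; % growth inhibition vs vehicle.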

[14] = NCI Yeast Anticancer Drug Screen. Data for the mgt1 strain (AID 153); details: S. cerevisiae mgt1 mutant growth inhibition, hits give high values
In short: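 Read-out: yeast growth inhibition vs vehicle control. Strain mgt1, drawn from a panel altered in DNA damage repair or cell cycle control.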

[15] = NCI Yeast Anticancer Drug Screen. Data for the rad50 strain (AID 155);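 also: 0% = growth of vehicle-only cultures of the same strain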; details: S. cerevisiae rad50 strain growth inhibition, hits give high values
In short: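 Growth of the mutant yeast was measured after compound exposure and referenced to vehicle-treated cultures.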

[16] = NCI Yeast Anticancer Drug Screen. Data for the rad18 strain (AID 177); details: S. cerevisiae rad18 mutant growth inhibition, hits give high values
In short: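 Inhibition values reflect reduced yeast growth compared with vehicle-treated controls, using a strain engineered with a DNA damage repair defect.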

[17] = at 5.0 µM (retest, dose inferred, filed as 0.5)
[18] = at 50.0 µM (retest, dose inferred, filed as 5.0)

Measured: growth inhibition

COc1nc2c(c(=O)n1C)N=C(c1ccccc1)[C@H](C(CC(=O)c1ccccc1)c1ccccc1)C(c1ccccc1)N2 (some centres undefined)
active: [1]; [18] 94% | [9]; at 100.0 µM 71%
inactive: [1]; [17] 13% | [1]; at 11.0 µM -8% | [1]; at 33.0 µM -4% | [1]; at 50.0 µM 61.5% | [1]; at 100.0 µM 34% | [2]; at 1.2 µM -1% | [2]; at 3.7 µM -10% | [2]; at 11.0 µM -1% | [2]; at 33.0 µM 31% | [2]; at 100.0 µM 57% | [3]; [17] -14% | [3]; [18] 35% | [3]; at 50.0 µM 53.7% | [4]; at 1.2 µM 10% | [4]; at 3.7 µM 1% | [4]; at 11.0 µM 4% | [4]; at 33.0 µM 13% | [4]; at 100.0 µM 43% | [5]; [17] 2% | [5]; [18] -15% | [5]; at 50.0 µM 7.8% | [6]; at 1.2 µM -11% | [6]; at 3.7 µM -34% | [6]; [17] 0% | [6]; at 11.0 µM 9% | [6]; at 33.0 µM 18% | [6]; [18] 23% | [6]; at 50.0 µM 36.4% | [6]; at 100.0 µM 41% | [7]; at 1.2 µM -8% | [7]; at 3.7 µM -8% | [7]; at 11.0 µM -7% | [7]; at 33.0 µM 22% | [7]; at 100.0 µM 46% | [8]; at 1.2 µM -53% | [8]; at 3.7 µM -38% | [8]; at 11.0 µM -9% | [8]; at 33.0 µM 34% | [8]; at 100.0 µM 60% | [9]; at 1.2 µM -9% | [9]; at 3.7 µM -10% | [9]; at 11.0 µM 23% | [9]; at 33.0 µM 40% | [10]; [17] 14% | [10]; [18] 35% | [10]; at 50.0 µM 20.1%

CCOc1ccccc1N=Cc1c2ccccc2cc2ccccc12
active: [11]; at 11.0 µM 98% | [11]; at 33.0 µM 99% | [11]; at 100.0 µM 99% | [12]; at 11.0 µM 95% | [12]; at 33.0 µM 97% | [12]; at 100.0 µM 95% | [13]; at 33.0 µM 90% | [13]; at 100.0 µM 89% | [14]; at 3.7 µM 75% | [14]; at 11.0 µM 97% | [14]; at 33.0 µM 98% | [14]; at 100.0 µM 98% | [15]; at 11.0 µM 97% | [15]; at 33.0 µM 98% | [15]; [18] 98% | [15]; at 50.0 µM 88.8% | [15]; at 100.0 µM 97% | [1]; at 11.0 µM 98% | [1]; at 33.0 µM 98% | [1]; [18] 99% | [1]; at 50.0 µM 90.8% | [1]; at 100.0 µM 98% | [2]; at 3.7 µM 74% | [2]; at 11.0 µM 98% | [2]; at 33.0 µM 98% | [2]; at 100.0 µM 98% | [3]; [18] 98% | [3]; at 50.0 µM 90.9% | [4]; at 11.0 µM 97% | [4]; at 33.0 µM 98% | [4]; at 100.0 µM 97% | [5]; [18] 98% | [6]; at 11.0 µM 96% | [6]; at 33.0 µM 98% | [6]; [18] 99% | [6]; at 50.0 µM 89.9% | [6]; at 100.0 µM 97% | [7]; at 11.0 µM 96% | [7]; at 33.0 µM 98% | [7]; at 100.0 µM 97% | [8]; at 11.0 µM 97% | [8]; at 33.0 µM 98% | [8]; at 100.0 µM 97% | [9]; at 11.0 µM 96% | [9]; at 33.0 µM 97% | [9]; at 100.0 µM 96% | [10]; [18] 98% | [10]; at 50.0 µM 86.5% | [16]; at 11.0 µM 97% | [16]; at 33.0 µM 98% | [16]; at 100.0 µM 97%
inactive: [11]; at 1.2 µM 10% | [11]; at 3.7 µM 28% | [12]; at 1.2 µM -2% | [12]; at 3.7 µM 26% | [13]; at 1.2 µM -4% | [13]; at 3.7 µM 24% | [13]; at 11.0 µM 63% | [14]; at 1.2 µM 2% | [15]; at 1.2 µM 1% | [15]; at 3.7 µM 39% | [15]; [17] 11% | [1]; at 1.2 µM -18% | [1]; at 3.7 µM 33% | [1]; [17] 7% | [2]; at 1.2 µM -23% | [3]; [17] -8% | [4]; at 1.2 µM 18% | [4]; at 3.7 µM 36% | [5]; [17] 44% | [5]; at 50.0 µM 58.6% | [6]; at 1.2 µM 4% | [6]; at 3.7 µM 34% | [6]; [17] 37% | [7]; at 1.2 µM -4% | [7]; at 3.7 µM 34% | [8]; at 1.2 µM 18% | [8]; at 3.7 µM 56% | [9]; at 1.2 µM -18% | [9]; at 3.7 µM 24% | [10]; [17] 38% | [16]; at 1.2 µM -3% | [16]; at 3.7 µM 21%

COc1ccc(C2C3=C(COC3=O)OC(C)(C)Oc3cc4c(cc32)OCO4)cc1OC (centres undefined)
active: [11]; at 100.0 µM 93% | [12]; at 100.0 µM 94% | [14]; at 100.0 µM 94% | [15]; [18] 91% | [15]; at 50.0 µM 97% | [15]; at 100.0 µM 90% | [1]; at 50.0 µM 96.1% | [1]; at 100.0 µM 95% | [2]; at 100.0 µM 91% | [3]; at 50.0 µM 96.7% | [4]; at 100.0 µM 90% | [5]; at 50.0 µM 91.6% | [6]; [18] 86% | [6]; at 50.0 µM 96.3% | [6]; at 100.0 µM 88% | [7]; at 100.0 µM 90% | [8]; at 100.0 µM 94% | [9]; at 100.0 µM 94% | [10]; [18] 96% | [10]; at 50.0 µM 97.5% | [16]; at 100.0 µM 94%
inactive: [11]; at 1.2 µM 17% | [11]; at 3.7 µM 19% | [11]; at 11.0 µM 11% | [11]; at 33.0 µM 47% | [12]; at 1.2 µM 9% | [12]; at 3.7 µM 10% | [12]; at 11.0 µM 13% | [12]; at 33.0 µM 23% | [13]; at 1.2 µM 5% | [13]; at 3.7 µM 4% | [13]; at 11.0 µM 4% | [13]; at 33.0 µM 4% | [13]; at 100.0 µM 12% | [14]; at 1.2 µM 27% | [14]; at 3.7 µM 26% | [14]; at 11.0 µM 31% | [14]; at 33.0 µM 54% | [15]; at 1.2 µM 15% | [15]; at 3.7 µM 26% | [15]; [17] 0% | [15]; at 11.0 µM 33% | [15]; at 33.0 µM 57% | [1]; at 1.2 µM 25% | [1]; at 3.7 µM 29% | [1]; [17] 9% | [1]; at 11.0 µM 33% | [1]; at 33.0 µM 58% | [1]; [18] 65% | [2]; at 1.2 µM 11% | [2]; at 3.7 µM 5% | [2]; at 11.0 µM 5% | [2]; at 33.0 µM 30% | [3]; [17] -9% | [3]; [18] 50% | [4]; at 1.2 µM 11% | [4]; at 3.7 µM 17% | [4]; at 11.0 µM 10% | [4]; at 33.0 µM 18% | [5]; [17] -1% | [5]; [18] 57% | [6]; at 1.2 µM -47% | [6]; at 3.7 µM -56% | [6]; [17] -9% | [6]; at 11.0 µM -33% | [6]; at 33.0 µM 24% | [7]; at 1.2 µM 5% | [7]; at 3.7 µM 2% | [7]; at 11.0 µM 8% | [7]; at 33.0 µM 26% | [8]; at 1.2 µM -11% | [8]; at 3.7 µM 0% | [8]; at 11.0 µM 6% | [8]; at 33.0 µM 57% | [9]; at 1.2 µM 37% | [9]; at 3.7 µM 23% | [9]; at 11.0 µM 27% | [9]; at 33.0 µM 61% | [10]; [17] -1% | [16]; at 1.2 µM -4% | [16]; at 3.7 µM 5% | [16]; at 11.0 µM 7% | [16]; at 33.0 µM 41%
